From PubChem BioAssay (NCI)
The panel holds about 79,000 compounds, 15% with a hit somewhere; the sample as a whole holds those more often. Calls of active or inactive are those of the source. No stated cut-off is given here; in the data, active means growth inhibition above about 70%; inactive means the rest.

Assay: NCI Yeast Anticancer Drug Screen. Data for the sgs1 strain (AID 173);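 further: 0% = growth of vehicle-only control cultures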
Details: S. cerevisiae sgs1 mutant, hits give high values
Description: Growth inhibition of yeast strains with defined genetic alterations is measured as a screen for potential anti-cancer activity. Selected strains with alterations in DNA damage repair or cell cycle control were exposed to compounds and growth inhibition was measured relative to vehicle treated controls. The strain used in this assay is sgs1

Measured: growth inhibition

Cc1cc(OCc2nc(N)nc(N)c2-c2ccc(Cl)c(Cl)c2)ccc1[N+](=O)[O-]
inactive: at 1.2 µM -1% | at 3.7 µM -3% | at 11.0 µM -2% | at 33.0 µM -1% | at 100.0 µM 0%

O=C1c2cccc3cccc(c23)C(=O)N1CCNCCN1C(=O)c2cccc3cccc(c23)C1=O
inactive: at 1.2 µM -1% | at 3.7 µM -2% | at 11.0 µM -1% | at 33.0 µM -1% | at 100.0 µM 4%

COc1cc(C(=O)C=O)cc(OC)c1OC
inactive: at 1.2 µM 1% | at 3.7 µM 4% | at 11.0 µM 3% | at 33.0 µM 31%
active: at 100.0 µM 97%

CC(C)NCCCNc1c2ccccc2nc2cccc([N+](=O)[O-])c12
active: at 1.2 µM 92% | at 3.7 µM 94% | at 11.0 µM 96% | at 33.0 µM 97% | at 100.0 µM 98%

CC(C)=CCC/C(C)=C/CN1C(=O)C=CC1=O
active: at 11.0 µM 99% | at 33.0 µM 100% | at 100.0 µM 99%
inactive: at 1.2 µM 20% | at 3.7 µM 48%

N#CCC(=O)N/N=C(\c1ccccc1)C(c1ccccc1)C1(O)C(=O)Nc2c(Cl)ccc(Cl)c21 (stereo not given)
inactive: at 1.2 µM -1% | at 3.7 µM 0% | at 11.0 µM 1% | at 33.0 µM 11% | at 100.0 µM 37%

CCCCN(CCCC)c1ccc(N=Nc2ccc(S(=O)(=O)O)cc2)cc1
inactive: at 1.2 µM 30% | at 3.7 µM 53%
active: at 11.0 µM 90% | at 33.0 µM 94% | at 100.0 µM 94%

Cc1cccc2c1C1c3c(C)cccc3C(CC(=O)O)CC1CC2 (stereo not given)
inactive: at 1.2 µM 10%
active: at 3.7 µM 75% | at 11.0 µM 98% | at 33.0 µM 96% | at 100.0 µM 92%
